Mtb FBA inh: Mtb fructose-bisphosphate aldolase inhibition; purified M. tuberculosis FBA, fluorescence read-out; 360,000 compounds, 2.3% hits; inhibition, % at 1 µM; P9WQA3; in the data active means inhibition above about 27%
Target sequence (P9WQA3 whole entry, looked up): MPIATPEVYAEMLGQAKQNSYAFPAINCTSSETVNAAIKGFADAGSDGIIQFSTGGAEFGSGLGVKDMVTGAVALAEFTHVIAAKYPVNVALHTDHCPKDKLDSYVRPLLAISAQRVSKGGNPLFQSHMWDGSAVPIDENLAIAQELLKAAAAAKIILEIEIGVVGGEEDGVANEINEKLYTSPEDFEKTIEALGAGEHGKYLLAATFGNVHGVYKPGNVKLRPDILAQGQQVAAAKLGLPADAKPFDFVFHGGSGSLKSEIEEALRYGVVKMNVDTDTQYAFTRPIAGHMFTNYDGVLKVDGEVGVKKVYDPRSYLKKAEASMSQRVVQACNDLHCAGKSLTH
Mtb BioA inh: inhibitors of Mycobacterium tuberculosis BioA enzyme; purified M. tuberculosis BioA enzyme, plate reader; inhibition, % at 9.99 µM; 360,000 compounds, 0.096% hits; AID 602481; in the data active means inhibition above about 40%; inconclusive means no clear call, values can overlap the other calls
GDH-TPI inh: counter-screen for M. tuberculosis FBA inhibitors: GDH-TPI coupled enzymes; GDH-TPI coupled enzyme counterscreen, NADH absorbance; inhibition, % at 4.8 µM; 360,000 compounds, 1.2% hits; in the data active means inhibition above about 30%
FadD28 binding: M. tuberculosis FadD28 bisubstrate binding inhibition; inhibition, % at 12.5 µM; FadD28 bisubstrate probe binding, fluorescence polarization; 360,000 compounds, 0.22% hits; in the data active means inhibition above about 8.5%, passing the limit was not always enough; inconclusive means no clear call, values can overlap the other calls
Mtb hypoxia inh: inhibitors of hypoxia-regulated fluorescent reporter in Mycobacterium tuberculosis; M. tuberculosis hypoxia-regulated fluorescent reporter, fluorescence; fluorescence inhibition, % (concentration not given with the values); 300,000 compounds, 0.1% hits; in the data active means fluorescence inhibition mostly above about 23%, no sharp cut-off; inactive means mostly below about 17%
Of the large screens only hits and unclear results are named; the others gave an inactive call. Shown are actives, neighbours in structure and some others; about 2.9% of the full set was active somewhere.

Cc1ccc(C2=NNC(c3cccc(F)c3)S2)cc1 (stereo not given)	none (no result: Mtb BioA inh)
CC(=O)c1ccc(-c2cccc3nccn23)cc1	none (no result: Mtb hypoxia inh)
COc1ccc(-n2c(C)cc(/C=C3\C(=N)N4N=C(CC(=O)N5CCOCC5)SC4=NC3=O)c2C)cc1	GDH-TPI inh 45.7
Fc1ccc2[nH]c3c(N4CCN(c5ccccc5)CC4)ncnc3c2c1	none (no result: Mtb BioA inh)
COc1ccc(-c2c(C#Cc3ccc(N(C)C)cc3)c3ccccc3n2C)cc1	none (no result: Mtb hypoxia inh)
COc1cc(C(C#N)N2CCCCC2)ccc1O (stereo not given)	GDH-TPI inh 33.9 (no result: Mtb hypoxia inh)
C[C@H](CO)N1C[C@H](C)[C@H](CN(C)C(=O)c2ccccc2)OCCCC[C@H](C)Oc2ccc(NS(=O)(=O)c3ccc(F)cc3)cc2C1=O	none (no result: Mtb FBA inh, GDH-TPI inh, FadD28 binding, Mtb hypoxia inh)
CCCC#Cc1ccc([C@@H]2[C@@H](CO)N3CCCCN(S(=O)(=O)c4ccccc4C)C[C@@H]23)cc1	none (no result: Mtb FBA inh, GDH-TPI inh, FadD28 binding, Mtb hypoxia inh)
CCc1cccc2c(C(=O)CSc3nncn3-c3ccccc3OC)c[nH]c12	none
CCCC(=O)Nc1ccc(-c2cn3cccnc3n2)cc1	Mtb FBA inh active (no result: Mtb BioA inh)
CCN(CC)S(=O)(=O)c1ccc2c3c(cccc13)C(=O)N2	none
NC(=O)C1CCCCNc2c(I)cc([N+](=O)[O-])cc2C(=O)NC(CCC(=O)O)C(=O)NC(CO)C(=O)N1 (stereo not given)	none (no result: Mtb FBA inh, Mtb BioA inh, GDH-TPI inh, FadD28 binding)
COc1ccc(-c2nnc(NC(=O)c3ccco3)s2)cc1	GDH-TPI inh 45.4
Cc1ccc(NC(=O)C2CCN(S(=O)(=O)c3c(C)noc3/C=C/N(C)C)CC2)cc1	GDH-TPI inh 45.3
COc1cccc(-c2cnc3c(c2)C(=O)N([C@H](C)CO)C[C@@H](C)[C@@H](CN(C)Cc2cccnc2)O3)c1	none (no result: Mtb FBA inh, GDH-TPI inh, FadD28 binding, Mtb hypoxia inh)
N=C1/C(=C/c2ccc(Br)o2)C(=O)N=C2SC(CC(=O)N3CCCC3)=NN12	none
CN(C)C(/C=C/Nc1cccc(Br)c1)=C(C#N)C#N	none (no result: Mtb BioA inh)
CCNc1ccc2noc3c2c1C(=O)c1ccccc1-3	FadD28 binding 52 (no result: Mtb BioA inh)
Cc1cc(C)[n+]2[nH]c(N)c(N=Nc3ccccc3)c2n1	Mtb hypoxia inh 49.6 (no result: Mtb BioA inh)
CCCCCCCCCCCCCCCC[n+]1ccc(/C=N/O)cc1	none (no result: Mtb BioA inh, Mtb hypoxia inh)
CCOCC(=O)Nc1ccc(-c2cn3cccnc3n2)cc1	Mtb FBA inh active
CCOC(=O)C1CCN(C(=O)CCc2c(C)nc3ncnn3c2C)CC1	none
O=C(C[C@@H]1CC[C@@H]2[C@H](COC[C@@H](O)CN2Cc2cccc(F)c2)O1)NCCc1ccncc1	none (no result: Mtb FBA inh, GDH-TPI inh, FadD28 binding, Mtb hypoxia inh)
O=S(=O)(O)c1cccc(N=Nc2c(O)ccc3ccccc23)c1	Mtb hypoxia inh 35.8
Cc1nc2cc(C(=O)O)ccc2s1	none
O=C(O)c1ccc(N/N=C/c2cccc(F)c2)cc1	GDH-TPI inh 36.6 (no result: Mtb BioA inh, Mtb hypoxia inh)
Cn1ccc2c(-c3ccc(C(C)(C)C)cc3)cc3c(c21)C1CCC3O1 (stereo not given)	none (no result: GDH-TPI inh, Mtb hypoxia inh)
Cc1[nH]c(C(=O)N/N=C/c2ccc(C(=O)O)cc2)c(C)c1C(=O)N/N=C/c1ccc(C(=O)O)cc1	GDH-TPI inh 73.8 (no result: Mtb hypoxia inh)
Cc1ccc(S(=O)(=O)N(C)C[C@@H]2OCCCC[C@@H](C)Oc3ccc(NC(=O)CCCN(C)C)cc3C(=O)N([C@H](C)CO)C[C@H]2C)cc1	none (no result: Mtb FBA inh, GDH-TPI inh, FadD28 binding, Mtb hypoxia inh)
CCOC(=O)CC1(C)c2nc(NC(C)=O)sc2Cc2sc(NC(C)=O)nc21	Mtb FBA inh 161 (no result: Mtb BioA inh, GDH-TPI inh, Mtb hypoxia inh)
CCC(=O)N(C)C[C@H]1Oc2ncc(-c3ccc(C#N)cc3)cc2C(=O)N([C@@H](C)CO)C[C@@H]1C	none (no result: Mtb FBA inh, GDH-TPI inh, FadD28 binding, Mtb hypoxia inh)
COc1ccc(S(=O)(=O)N2CCCCN3[C@H](CO)[C@@H](c4ccc(C#CC5CC5)cc4)[C@H]3C2)cc1	none (no result: Mtb FBA inh, GDH-TPI inh, FadD28 binding, Mtb hypoxia inh)
COc1cccc(NC(=S)Nc2cccc3ccccc23)c1	none
C1=C(c2ccccc2)Nc2nnnn2C1	Mtb FBA inh 86.7 (no result: Mtb hypoxia inh)
CCc1n[nH]c(=S)n1N=Cc1ccc(N(CC)CC)cc1	none (no result: Mtb FBA inh, Mtb BioA inh, GDH-TPI inh, FadD28 binding)
CC(C)(O)C1Cc2cc(/C=C/C(=O)O)c(O)cc2O1 (stereo not given)	none (no result: Mtb BioA inh)
CC(C)(C)CC(=O)Nc1ccc(-c2cn3cccnc3n2)cc1	Mtb FBA inh active
O=Cc1cn(CCC(=O)O)nc1-c1cccc(Br)c1	none
O=C(NCC1CCCO1)c1cc2ccccc2[nH]1 (stereo not given)	none
Clc1ccc(C=NNc2ncnc3nc[nH]c23)cc1	none (no result: Mtb FBA inh, Mtb BioA inh, GDH-TPI inh, FadD28 binding)
COc1ccc(-c2cc(C(F)(F)F)c(C#N)c(=O)[nH]2)cc1	Mtb FBA inh active
O=C(NN=Cc1ccc(O)cc1)C(=O)NN=Cc1ccc(O)cc1	GDH-TPI inh 68
O=C1CCC(=O)c2oc3ccccc3c2N1	GDH-TPI inh 30.9
C[C@H](CO)N1C[C@H](C)[C@H](CN(C)C(=O)CN(C)C)Oc2ncc(-c3ccc(F)cc3)cc2C1=O	none (no result: Mtb FBA inh, GDH-TPI inh, FadD28 binding, Mtb hypoxia inh)

Source: PubChem BioAssay
